{"source": "ChEMBL document CHEMBL4513139", "about": "“CO-ADD screening of University of Strathclyde (UK) compounds”", "key": {"Klebsiella pneumoniae": {"tested_on": "Klebsiella pneumoniae", "conditions": "Concentration 32 ug.mL-1; ASSAY_TEST Inhibition of Bacterial Growth; detection method Absorption (OD600); MEDIA CAMHB; plate type 384well; NBS; CORNING #3640; time 18 hr"}, "Candida albicans": {"tested_on": "Candida albicans", "conditions": "32 ug/mL"}, "Cryptococcus neoformans": {"tested_on": "Cryptococcus neoformans", "conditions": "Concentration 32 ug.mL-1; ASSAY_TEST Inhibition of Fungal Growth; detection method Resazurin; Absorption (OD600-OD570); plate type 384well; NBS; CORNING #3640"}}, "note": "Results with a measured potency or affinity are listed apart."}
{"smiles": "CCOP(=O)(OCC)C(Cc1cn(Cc2cnc(C)nc2N)nn1)C(=O)O.O=C(O)C(F)(F)F", "note": "(stereo not drawn)", "values": [{"measurement": "Inhibition", "setting": "Klebsiella pneumoniae", "value": -0.1, "unit": "%"}, {"measurement": "Inhibition", "setting": "Candida albicans", "value": 2.73, "unit": "%"}, {"measurement": "Inhibition", "setting": "Cryptococcus neoformans", "value": -36.59, "unit": "%"}]}
